Source: PubChem BioAssay
FBW7 act = FBW7 E3 ligase activators, primary screen, biochemical, AlphaScreen, human. AlphaScreen FBW7–phospho-cyclin E peptide binding, activator screen. normalized activity (activation), % at 26.1 µM. actives 0.13% (n = 650,000). AID 1259310, 2017; in the data active = normalized activity above about 1.9%;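 also: purified mutant Fbw7 with reduced substrate affinity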
Target sequence (Q969H0 whole entry, looked up): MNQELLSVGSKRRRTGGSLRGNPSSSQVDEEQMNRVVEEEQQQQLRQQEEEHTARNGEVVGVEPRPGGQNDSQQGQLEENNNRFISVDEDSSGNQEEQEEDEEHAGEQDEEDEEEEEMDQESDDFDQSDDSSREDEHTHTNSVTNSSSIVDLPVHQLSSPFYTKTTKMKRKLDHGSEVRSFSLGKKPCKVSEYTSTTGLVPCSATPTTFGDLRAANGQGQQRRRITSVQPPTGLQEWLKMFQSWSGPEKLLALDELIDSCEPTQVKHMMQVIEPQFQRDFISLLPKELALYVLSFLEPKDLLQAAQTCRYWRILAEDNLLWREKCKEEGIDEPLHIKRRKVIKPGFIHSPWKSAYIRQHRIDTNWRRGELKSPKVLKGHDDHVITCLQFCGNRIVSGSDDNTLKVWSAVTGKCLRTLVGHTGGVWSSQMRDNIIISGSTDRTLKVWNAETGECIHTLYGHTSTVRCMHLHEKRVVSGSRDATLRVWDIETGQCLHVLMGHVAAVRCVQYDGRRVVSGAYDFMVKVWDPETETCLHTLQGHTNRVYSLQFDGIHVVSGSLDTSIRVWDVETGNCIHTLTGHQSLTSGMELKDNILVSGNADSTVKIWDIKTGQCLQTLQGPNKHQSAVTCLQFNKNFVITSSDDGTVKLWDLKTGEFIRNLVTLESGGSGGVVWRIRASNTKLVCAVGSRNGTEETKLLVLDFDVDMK
MITF primary = MITF inhibitors, primary screen, biochemical, AlphaScreen, human; inhibition, % at 2.6 µM; actives 0.91% (n = 650,000); AlphaScreen MITF homodimerization, bead proximity signal; in the data active = inhibition above about 50%;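 also: 0% = vehicle wells with protein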
GPR151 activ = activators of human GPR151, primary screen, cell-based, PathHunter beta-arrestin, luminescence; activation, % at 11.2 µM; actives 1% (n = 650,000); AID 1508602, 2020; PathHunter beta-arrestin GPR151 cells; G-protein coupled receptor 151 (Homo sapiens), Q8TDV0; in the data active = activation above about 4.9%;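 also: 0% = median of compound wells and 100% = cells with positive control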
TEAD-YAP block = TEAD-YAP interaction inhibition, primary screen, TEAD-YAP interaction inhibitor project, luminescence, HEK-TIYL cells | AID 1259422, 2018 | TEAD-Gal4/YAP UAS-luciferase luminescence | inhibition, % at 9.12 µM | actives 1.4% (n = 640,000); in the data active = inhibition above about 32%;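 also: 0% = median of test compound wells and 100% = reference inhibitor wells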
MITF inh conf = MITF inhibitors, retest of hits, confirmation, biochemical, AlphaScreen, triplicate; shares compounds with MITF primary; AlphaScreen MITF homodimerization, biotin/His-MITF beads; inhibition, % at 2.6 µM; AID 1259372, 2018; actives 16% (n = 4,700);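 active = inhibition above a cutoff derived from the DMSO control wells, cut at about 28% in these data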;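 also: 0% = MITF dimer wells with DMSO only; inhibitors lower the bead chemiluminescence by keeping MITF from dimerizing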
AlphaScreen DR = AlphaScreen optical interference compounds, dose response, counter-screen, biochemical, HTS; shares compounds with MITF primary; AlphaScreen optical interference counterscreen, cell-free; IC50, µM; actives 6% (n = 480); call rule not given here
AlphaScreen intf2 = AlphaScreen optical interference compounds, counter-screen for MITF inhibitor project, biochemical, triplicate | shares compounds with MITF primary | LysRS AlphaScreen counterscreen, signal interference | inhibition, % at 2.6 µM | actives 7.6% (n = 4,700) | AID 1259376, 2018;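 active = inhibition above a cutoff derived from the DMSO control wells, cut at about 30% in these data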
* = called active by the depositor; . = no result shown. An excerpt weighted towards active compounds, which were near 3.5% of everything screened.

SMILES | FBW7 act | MITF primary | GPR151 activ | TEAD-YAP block | MITF inh conf | AlphaScreen intf2 | others
CCN(CC(=O)Nc1ccc(C#N)c(Cl)c1)CC(=O)Nc1c(F)cccc1F | 0 | 4 | 3 | 0 | . | .
c1ccc(CN2CCN(c3ccccc3)CC2)cc1 | 0 | 20 | -1 | -5 | . | .
CN1C2CCC1/C(=C\c1cccnc1)C(=O)/C2=C/c1cccnc1 | 1 | 22 | 0 | 53* | . | .
CC(C)N1CCN(Cc2cccc(Br)c2)CC1 | 0 | 82* | 0 | 12 | 14 | 13
CCC(C)N1CCN(Cc2cc(OC)ccc2OC)CC1 (configuration not stated) | 0 | 57* | 1 | -7 | -2 | 3
CC(=O)Oc1cc(C)cc2oc(=O)c3c(c12)CCCC3 | 1 | 20 | 1 | 6 | . | .
CCOc1ccc(C(=O)C(CN2CCCC2)c2ccccc2)cc1 (configuration not stated) | 0 | -22 | 0 | 4 | . | .
N/C(=N\[N+](=O)[O-])NNC(=O)C(=O)N/N=C/c1ccc(O)cc1 | 0 | 2 | 0 | 3 | . | .
C=CCN1C(=O)/C(=C\c2cc(Cl)c(O)c(OC)c2)C(=O)NC1=S | 0 | -8 | 1 | -2 | . | .
CCc1ccc(CN2CCN(Cc3ccccc3OC)CC2)cc1 | 0 | 72* | 0 | -3 | 16 | 18
CCc1c(C)c(C#N)c2nc3ccccc3n2c1NCCNc1ccc([N+](=O)[O-])cc1 | 0 | -4 | 1 | 0 | . | .
CCOC(=O)c1c(C)n(Cc2ccccc2)c2ccc(OCC(O)Cn3cnc(-c4ccccc4)c3-c3ccccc3)cc12 (configuration not stated) | 0 | 5 | 0 | -5 | . | .
O=C1NC(=S)N(c2ccc(Cl)cc2)C(=O)/C1=C/c1ccc(O)cc1 | 0 | 14 | -1 | 13 | . | .
COc1cc(CN2CCN(C(=O)COc3ccccc3)CC2)cc(OC)c1OC | 0 | 44 | 0 | -4 | . | .
CCCCC/C=C\C/C=C\C/C=C\C/C=C\CCCC(=O)NC[C@H](C)O | . | 4 | 1 | . | . | .
Cc1ccc(N2CCN(Cc3ccccc3[N+](=O)[O-])CC2)cc1 | 0 | 6 | 0 | -10 | . | .
Fc1ccc(CN2CCN(Cc3ccccc3F)CC2)cc1 | 0 | 78* | 2 | -13 | -7 | -3
Cc1cccc(OCC(=O)N2CCN(Cc3cccc(Br)c3)CC2)c1 | 0 | 61* | -1 | 0 | 35* | 16 | AlphaScreen DR=>6.5
COc1ccc(CN2CCN(C(=O)COc3ccc(Cl)cc3)CC2)cc1OCc1ccccc1 | 0 | 59* | 1 | 9 | 3 | 11
COc1ccc(CN2CCN(C)CC2)cc1Br | 1 | 73* | 1 | 7 | 3 | 10
COc1cc(OC)c(OC)cc1CN1CC2CC(C1)c1cccc(=O)n1C2 (configuration not stated) | 0 | 11 | 0 | 1 | . | .
COc1ccc(CN2CCN(Cc3ccccc3Br)CC2)cc1Br | 0 | 75* | 0 | -7 | 4 | 2
CC(=O)c1ccc(N2CCN(Cc3ccc(F)c(F)c3)CC2)cc1 | 0 | 45 | 2 | -8 | . | .
Cc1cccc(CN2CCN(Cc3ccccc3[N+](=O)[O-])CC2)c1 | 0 | 64* | 4 | -4 | 13 | -2
COc1ccc(OCC(=O)N2CCN(Cc3ccccc3C)CC2)cc1 | 0 | 54* | 0 | -6 | 6 | 0
SMILES | FBW7 act | MITF primary | GPR151 activ | TEAD-YAP block | MITF inh conf | AlphaScreen intf2 | others
COC(=O)C1=C(C)OC(N)=C(C(=O)OC(C)(C)C)C12C(=O)Nc1ccccc12 (configuration not stated) | 0 | -21 | 0 | -9 | . | .
O=C1CN=C(c2ccccc2)c2oc3ccc(Br)cc3c2N1 | 0 | -1 | 2 | 0 | . | .
COc1cccc(CN2CCN(c3ccc(Cl)cc3)CC2)c1O | 0 | 17 | -2 | 12 | . | .
COc1ccccc1-n1c(/C=C/c2ccc([N+](=O)[O-])cc2)nc2ccccc2c1=O | 0 | -15 | -1 | 16 | . | .
CN1CCC(N(C)c2nc(N)ncc2[N+](=O)[O-])CC1 | 0 | 4 | 0 | 3 | . | .
CCN1CCC(N2CCCC(C(=O)c3ccc(Cl)cc3)C2)CC1 (configuration not stated) | 0 | -5 | 2 | -1 | . | .
C[N+]1(C)CCC(OC(=O)C(c2ccccc2)c2ccccc2)CC1 | 0 | -9 | -1 | 3 | . | .
O=c1c2ccccc2nc(-c2ccccc2)n1-c1ccccc1O | 0 | 68* | 0 | 12 | 32* | -6 | AlphaScreen DR=>6.5
COc1cccc(CN2CCN(Cc3ccc(Br)cc3)CC2)c1 | 0 | 70* | -1 | -8 | 4 | 15
Cc1cccc(OCC(=O)N2CCN(Cc3ccncc3)CC2)c1 | 0 | 73* | 0 | -8 | -3 | 3
CCC(C)N1CCN(C(=O)COc2cccc(C)c2)CC1 (configuration not stated) | 0 | 44 | 2 | -10 | . | .
CCOC(=O)C1=C(C)NC(=S)NC1c1cccnc1 (configuration not stated) | 0 | 2 | -2 | 11 | . | .
N#Cc1ccc(NC(=O)COC(=O)C2CC2)cc1Cl | 0 | 3 | 2 | -9 | . | .
OCCN1CCN(Cc2ccc(Cl)c(Cl)c2)CC1 | 0 | 83* | 2 | 5 | 6 | 1
COC(=O)C(O)(c1cc(C)c(O)c(C)c1)C(F)(F)F (configuration not stated) | 0 | 9 | 1 | 4 | . | .
COc1cccc(CN2CCN(Cc3cccc(Br)c3)CC2)c1 | 0 | 63* | -1 | 2 | 13 | 16
O=C(c1ccc2c(c1)ncn2C1CCCCCC1)N1CCC2(CC1)OCCO2 | 0 | -1 | 0 | -11 | . | .
Cc1cccc(CN2CCN(Cc3ccc(Cl)cc3)CC2)c1 | 0 | 59* | 0 | 10 | 9 | 16
COc1ccc(CN2CCN(Cc3ccc(Cl)cc3)CC2)cc1Br | 0 | 80* | -1 | 12 | 6 | 7
CSc1ccc(CN2CCN(Cc3ccccc3Br)CC2)cc1 | 0 | 75* | 0 | 2 | 12 | 26
CCC(C)N1CCN(Cc2ccc(OC)c(Br)c2)CC1 (configuration not stated) | 0 | 82* | 2 | 27 | 24 | 14
COc1ccccc1CN1CCN(Cc2ccccc2)CC1 | 0 | 88* | 0 | -7 | 9 | 11
CN1CCN(c2ccc(NC(=O)CCl)cc2)CC1 | 0 | -16 | 1 | 9 | . | .
CN(N=O)c1cc(O)ccc1O | 0 | 78* | 1 | 7 | 62* | -19 | AlphaScreen DR=>6.5
COc1ccc(-n2c(/C=C/c3ccccc3)nc3ccccc3c2=O)cc1 | 0 | -3 | 1 | 7 | . | .
CCC(C)N1CCN(Cc2ccc(OC)c(OC)c2OC)CC1 (configuration not stated) | 0 | 69* | 0 | 4 | -1 | -7
Fc1ccccc1CN1CCN(Cc2ccccc2Cl)CC1 | 0 | 65* | 1 | 7 | 5 | 18
O=C(COc1ccccc1)N1CCN(Cc2ccccn2)CC1 | 0 | 78* | 1 | 3 | -1 | 2
